# Several values for one entry are separate records, joined by “and”; a condition that tells them apart may be missing. Identical values can stand only once. Records with an inconclusive call do not appear. Activity calls are given as the source filed them. Unless noted, the rule behind the calls is not given here.
# Experiments:
# [1] = P. berghei load reduction in hepatocytes – cell-based, HepG2, luciferase luminescence, HepG2 viability, primary screen (AID 624349; in the data active = parasite load remaining mostly below about 12%, no sharp cut-off; inactive = mostly above about 10%;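 note: 100% = mean of DMSO negative control wells on the same plate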); conditions: P. berghei liver stage in HepG2, luciferase luminescence, concentration not given here; parasite load remaining: stronger effect = lower value; viability: measured here: HepG2 viability without parasites
# [2] = system: Aerobactin synthetase IucA (Klebsiella pneumoniae); assay: inhibition of K. pneumoniae IucA enzyme – biochemical, Tocris library, absorbance (AID 1345561); conditions: purified IucA enzyme assay, absorbance (OD) read-out; stronger effect = lower value;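 tested at 8 µM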;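 note: 100% = enzyme without compound and 0% = no enzyme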
# [3] = viability loss with induced miR-34 in A549 – imaging, A549 dox-inducible miR-34, nuclei and caspase counts, primary screen (AID 1347080;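 active = compounds whose cell count with miR-34 switched on is under 0.7 times the count with it off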); conditions: A549 miR-34 inducible, Hoechst nuclei count, 48 h
# [4] = compounds altering HSF1 focus formation in cells – imaging, Selleck Cancer Library (AID 1347162; in the data active = plate-normalised HSF1 focus index below about 0.46); conditions: human cells, HSF1 nuclear foci imaging, at 10 µM; SSMD: measured here: HSF1 foci SSMD mean; cell count: measured here: cell number; plate-normalised HSF1 focus index: stronger effect = lower value
# [5] = MELAS cybrid and Rieske KO viability enhancers – cell-based, MELAS cybrids, Rieske KO mouse fibroblasts, CellTiter-Glo, primary screen (AID 1508586;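 active = mean z-score across replicates of 1.96 or higher in either the MELAS or the Rieske mutant cell line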;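 note: z relative to plate mean and SD of compound and empty wells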); conditions: low glucose
# [6] = galactose survival enhancers in mitochondrial complex I cybrids – cell-based, galactose medium, ATP luminescence, primary screen (AID 1645843;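 active = z-score of at least 1.8 in each of two replicates, scored against plate mean and spread of sample wells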;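 note: positive z means more ATP and so rescue of galactose-driven cybrid death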); conditions: complex I mutant cybrid cells, 72 h, stronger effect = higher value
# [7] = blockers of cellular phospholipid synthesis – cell-based, LOPAC library, screen 4, primary screen (AID 1347384); conditions: animal cells, phospholipid biosynthesis inhibition screen; at 10 µM
# [8] = compounds altering circadian rhythm period length – cell-based, LOPAC library, luminescence reporter (AID 2774); conditions: circadian reporter cells, at 7 µM, actives lie on both sides;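 note: values are relative to mean of DMSO wells on each plate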
# [9] = compounds altering viability of human ES cells (AID 493140); conditions: human embryonic stem cell survival screen; stronger effect = higher value;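 note: cells exposed to compounds for four days before counting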
# [10] = system: Hepatitis C virus NS3 helicase; assay: blockers of NS3h binding to ssDNA – biochemical, fluorescence polarization, LOPAC1280 library, primary screen (AID 687035; in the data active = inhibition above about 37%); conditions: Purified HCV NS3 helicase, Cy5-dT15 ssDNA binding fluorescence polarization; stronger effect = higher value; concentration not given here
# [11] = compounds altering Cy5-DNA-NS3h complex signal – biochemical, LOPAC1280, artefact control for HCV NS3 helicase inhibitor project (AID 687037); conditions: Cy5-DNA-NS3h complex fluorescence interference counterscreen
# [12] = viability loss in pontine glioma line – cell-based, JHH-DIPG-1, MIPE4.0, CellTiter-Glo, qHTS, dose response (AID 1347062; cut-off not given, nearly all actives have AC50 up to about 27 µM); conditions: JHH-DIPG-1 viability, CellTiter-Glo ATP luminescence
# [13] = viability loss in pontine glioma line – cell-based, SU-DIPG-IV, MIPE4.0, CellTiter-Glo, qHTS, dose response (AID 1347063; cut-off not given, nearly all actives have AC50 up to about 30 µM;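 note: compound exposure lasted 48 hours before the viability readout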); conditions: CellTiter-Glo ATP luminescence
# [14] = growth inhibition of DIPG cells – cell-based, MIPE5.0 library, qHTS (AID 1347068; cut-off not given, nearly all actives have IC50 up to about 30 µM); conditions: SU-DIPG-XXV viability
# [15] = chitosan synthesis blockers in C. neoformans – flow cytometry, Cibacron Brilliant Red staining (AID 1347148); conditions: Cryptococcus neoformans chitosan, stronger effect = lower value; at 10 µM unless noted;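 note: compound exposure lasted three days at 37 degrees C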
# [16] = stronger effect = lower value, cell number ratio, induced over uninduced
# [17] = measured here: relative caspase fold change +Dox/-Dox
# [18] = measured here: total cells with miR-34 induction, stronger effect = lower value
# [19] = measured here: total cells without miR-34 induction
# [20] = MELAS cybrid survival, CellTiter-Glo 48 h, stronger effect = higher value
# [21] = Rieske KO mouse fibroblast survival, CellTiter-Glo 72 h
compound,measurement,setting,value
Oc1ccc(Nc2nc(-c3ccc(Cl)cc3)cs2)cc1,parasite load remaining,[1],34.6% (inactive)
same,viability,[1],65.5%
same,remaining activity,[2],89% (inactive)
same,fold change,[3]; [16],0.947 (inactive) and 0.904 (inactive) and 0.869 (inactive)
same,fold change,[3]; [17],0.378 and 0.549 and 1.23
same,cell count,[3]; [18],4850 and 4920 and 2840
same,cell count,[3]; [19],5120 and 5440 and 3260
same,SSMD,[4],1.25
same,cell count,[4],6680
same,plate-normalised HSF1 focus index,[4],1.08 (inactive)
same,z-score,[5]; [20],-0.306
same,z-score,[5]; [21],2.78
same,z-score,[6],-0.695 (inactive)
C=CCc1cccc(/C=N/NC(=O)CN2CCN(Cc3ccccc3)CC2)c1O,remaining activity,[2],83.1% (inactive)
same,fold change,[3]; [16],1.09 (inactive) and 0.918 (inactive) and 0.982 (inactive)
same,fold change,[3]; [17],0.357 and 1.59 and 1.69
same,cell count,[3]; [18],2970 and 4320 and 3830
same,cell count,[3]; [19],2740 and 4710 and 3900
same,SSMD,[4],3.11
same,cell count,[4],7490
same,plate-normalised HSF1 focus index,[4],1.19 (inactive)
same,outcome,[7],inactive
same,z-score,[6],-1.15 (inactive) and -0.59 (inactive)
Oc1ccc(-c2nc(-c3ccc(F)cc3)c(-c3ccncc3)[nH]2)cc1,period change,[8],1.07 h (active)
same,survival,[9],94 (inactive)
same,parasite load remaining,[1],28.5% (inactive)
same,viability,[1],95.1%
same,inhibition,[10],-3% (inactive)
same,fluorescence ratio (interference),[11],0.9 (inactive)
same,remaining activity,[2],114% (inactive)
same,outcome,[12],inactive
same,AC50,[13],23.5 µM (active)
same,outcome,[14],inactive
same,fold fluorescence,[15],8.11 [at 150.9 µM] (inactive)
same,outcome,[7],inactive
same,z-score,[5]; [20],-0.659 (inactive)
same,z-score,[5]; [21],0.329
same,z-score,[6],1.04 (inactive) and 0.455 (inactive)
CC(C)C[C@@H](C(=O)N[C@H](C(=O)OC1CCCC1)c1ccccc1)[C@H](O)C(=O)NO,remaining activity,[2],125% (inactive)
same,AC50,[13],16.6 µM (active)
same,fold change,[3]; [16],1 (inactive)
same,fold change,[3]; [17],1.24
same,cell count,[3]; [18],7280
same,cell count,[3]; [19],7280
same,SSMD,[4],3.49
same,cell count,[4],6800
same,plate-normalised HSF1 focus index,[4],1.19 (inactive)
same,z-score,[6],0.875 (inactive)
COc1ccc(Br)cc1S(=O)(=O)NC(=O)/C=C/c1ccccc1Cc1ccc2ccccc2c1,remaining activity,[2],102% (inactive)
same,fold change,[3]; [16],1.05 (inactive) and 0.853 (inactive)
same,fold change,[3]; [17],1.89 and 2.15
same,cell count,[3]; [18],9590 and 8680
same,cell count,[3]; [19],9110 and 10200
same,outcome,[7],inactive
same,z-score,[6],0.395 (inactive) and 0.085 (inactive)
NS(=O)(=O)C#Cc1ccccc1,inhibition,[10],0% (inactive)
same,fluorescence ratio (interference),[11],1 (inactive)
same,remaining activity,[2],110% (inactive)
same,fold change,[3]; [16],1.19 (inactive) and 0.967 (inactive) and 1.13 (inactive)
same,fold change,[3]; [17],1.2 and 0.467 and 1.12
same,cell count,[3]; [18],3660 and 6510 and 3430
same,cell count,[3]; [19],3080 and 6730 and 3020
same,outcome,[7],inactive
same,z-score,[5]; [20],-0.62 (inactive)
same,z-score,[5]; [21],-0.117
same,z-score,[6],-1.27 (inactive) and -0.695 (inactive)
Clc1cccc(Nc2nnc(-c3ccccc3)c3ccccc23)c1,remaining activity,[2],100% (inactive)
same,fold change,[3]; [16],0.991 (inactive) and 0.925 (inactive)
same,fold change,[3]; [17],0.939 and 0.863
same,cell count,[3]; [18],1790 and 6180
same,cell count,[3]; [19],1810 and 6680
same,fold fluorescence,[15],8.57 [at 150.7 µM] (inactive)
same,z-score,[6],-1.22 (inactive)

# — PubChem BioAssay
